Experimental data published in publication PMC4336329 (PLoS ONE, 2015).
About 14,000 (4.5%) of roughly 310,000 compounds showed an effect of 50% or more. Effects have a minus sign here. What follows is part of a selection rich in strong results, with near analogues and random picks from the rest.

Biological target: human ether-à-go-go-related gene (hERG) potassium channel (human, UniProt Q12809)
Test: primary screen, population patch clamp on CHO cells stably expressing hERG; higher = less effect of the substance
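Also: peak tail current of the secondary pulse compared with the same well before compound.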

Sequence of human ether-à-go-go-related gene (hERG) potassium channel (Q12809 whole entry, looked up): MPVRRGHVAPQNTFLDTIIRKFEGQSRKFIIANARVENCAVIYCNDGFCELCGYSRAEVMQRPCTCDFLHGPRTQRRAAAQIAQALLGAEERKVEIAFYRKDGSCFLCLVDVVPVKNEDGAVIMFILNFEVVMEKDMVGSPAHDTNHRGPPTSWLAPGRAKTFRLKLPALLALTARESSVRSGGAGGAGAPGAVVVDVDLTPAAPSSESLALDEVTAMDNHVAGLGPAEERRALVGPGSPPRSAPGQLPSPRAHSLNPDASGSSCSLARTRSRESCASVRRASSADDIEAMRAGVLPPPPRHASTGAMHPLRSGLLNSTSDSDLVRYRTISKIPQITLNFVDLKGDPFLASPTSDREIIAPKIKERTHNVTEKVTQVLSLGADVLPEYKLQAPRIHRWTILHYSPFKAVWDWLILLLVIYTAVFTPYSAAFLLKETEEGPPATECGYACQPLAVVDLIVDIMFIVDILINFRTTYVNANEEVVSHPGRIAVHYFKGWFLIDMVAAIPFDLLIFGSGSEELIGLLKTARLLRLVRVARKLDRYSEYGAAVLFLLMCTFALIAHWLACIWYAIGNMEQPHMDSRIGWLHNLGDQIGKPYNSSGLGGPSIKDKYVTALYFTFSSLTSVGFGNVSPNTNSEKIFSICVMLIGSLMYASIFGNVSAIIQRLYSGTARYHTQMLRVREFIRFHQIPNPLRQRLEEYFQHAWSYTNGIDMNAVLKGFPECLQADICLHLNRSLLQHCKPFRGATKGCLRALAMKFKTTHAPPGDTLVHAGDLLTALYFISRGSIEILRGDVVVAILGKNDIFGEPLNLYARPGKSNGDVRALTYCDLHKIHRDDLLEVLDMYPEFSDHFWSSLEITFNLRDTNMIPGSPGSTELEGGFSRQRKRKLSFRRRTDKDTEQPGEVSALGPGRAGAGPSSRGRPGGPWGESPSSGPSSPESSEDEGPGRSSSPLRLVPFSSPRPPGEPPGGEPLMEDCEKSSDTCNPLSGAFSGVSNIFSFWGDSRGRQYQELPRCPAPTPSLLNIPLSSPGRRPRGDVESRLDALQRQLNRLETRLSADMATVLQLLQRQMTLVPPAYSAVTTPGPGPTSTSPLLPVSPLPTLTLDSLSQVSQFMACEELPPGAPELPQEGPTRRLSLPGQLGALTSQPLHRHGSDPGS

Row | SMILES | hERG current change (%, negative = inhibition) at 10uM [%]
1 | CCCNC(=O)Cc1c(C)n(C(=O)c2ccc(Cl)cc2)c2ccc(OC)cc12 | 14.6
2 | COc1cccc(C2=CC(c3ccc(C)cc3)n3ncnc3N2)c1 (centres unmarked) | -52.4
3 | CN1CCN(C2=C(NS(=O)(=O)c3ccccc3)C(=O)c3ccccc3C2=O)CC1 | 2.75
4 | C/C(=C\C(=O)c1cccnc1)Nc1ccc(C)c(C)c1 | -20
5 | O=C(CCCCCN1C(=O)c2ccccc2C1=O)Nc1ccc(S(=O)(=O)N2CCCCC2)cc1 | -46.6
6 | Cc1sc(-c2ccncc2)nc1OC(=O)c1cc(Cl)cc(Cl)c1 | 10.2
7 | CC(C)N1CCC(N2CCN(C3CCCCC3)CC2CCO)CC1 (centres unmarked) | 18.9
8 | Cc1ccc(S(=O)(=O)N(C)CCCC(=O)NC(C)(C)C)cc1 | 13.3
9 | CCCCCCNC(=O)CCNS(=O)(=O)c1ccc(C)cc1 | -12.8
10 | Cc1ccc(NC(=O)c2cccc(N3C(=O)CCC3=O)c2)nc1 | 3.86
11 | COc1ccc(CN(CCNC(=O)CCCCC(=O)NCCN(Cc2ccc(OC)cc2)C(C)C)C(C)C)cc1.Cl | -5.63
12 | COc1cccc(-c2nc(CS(=O)(=O)CC(=O)NCCCN3CCN(C)CC3)c(C)o2)c1 | 3.5
13 | Cc1cc(C)n(CC(O)CN(c2ccccc2)S(=O)(=O)c2ccccc2)n1 (centres unmarked) | 7.17
14 | COc1ccc(S(=O)(=O)NCC2CCCO2)cc1NC(=O)c1ccccc1F (centres unmarked) | 19.1
15 | COc1ccc(N/C(C)=C2/C(=O)C(=O)N(CCO)C2c2ccc([N+](=O)[O-])cc2)cc1 (centres unmarked) | -67.3
16 | Cl.OC(COc1c(F)cc(Br)cc1F)CN1CCN(c2ccc(F)cc2)CC1 (centres unmarked) | -25.7
17 | O=C(NCCCN1CCOCC1)c1ccc(Sc2ccc(F)cc2)c([N+](=O)[O-])c1 | -33.3
18 | Cl.OCCN1CCN(CCOc2cccc(Cl)c2)CC1 | -15.6
19 | Fc1ccccc1NC(=S)N(CCN1CCCCCC1)Cc1cccs1 | -53
20 | CCc1ccc2c(c1)Sc1ccccc1CC2N1CCN(C)CC1.CS(=O)(=O)O.O (centres unmarked) | -69
21 | CC1CCCCN1CCNC(=O)c1ccc2c(=O)n(Cc3ccc(Cl)cc3)c(=S)[nH]c2c1 (centres unmarked) | -50.9
22 | Cc1cc(C)cc(OCC(=O)N2N=C(c3cccnc3)CC2(O)C(F)(F)F)c1 (centres unmarked) | -15.3
23 | CN(Cc1cccs1)c1nc(-c2cccnc2)nc2ccccc12 | -53.5
